Results on 111 sequences are retold here after the supplement of paper PMC3334620.

Over roughly 33,000 sequences, “E-score (-0.5 to 0.5)” has its median near -0.0014; the highest 2% begin near 0.25. This excerpt belongs to a sample that is enriched for the highest values.

The target of the experiment is T1, Cad1 (UniProt P24813).
T1 sequence: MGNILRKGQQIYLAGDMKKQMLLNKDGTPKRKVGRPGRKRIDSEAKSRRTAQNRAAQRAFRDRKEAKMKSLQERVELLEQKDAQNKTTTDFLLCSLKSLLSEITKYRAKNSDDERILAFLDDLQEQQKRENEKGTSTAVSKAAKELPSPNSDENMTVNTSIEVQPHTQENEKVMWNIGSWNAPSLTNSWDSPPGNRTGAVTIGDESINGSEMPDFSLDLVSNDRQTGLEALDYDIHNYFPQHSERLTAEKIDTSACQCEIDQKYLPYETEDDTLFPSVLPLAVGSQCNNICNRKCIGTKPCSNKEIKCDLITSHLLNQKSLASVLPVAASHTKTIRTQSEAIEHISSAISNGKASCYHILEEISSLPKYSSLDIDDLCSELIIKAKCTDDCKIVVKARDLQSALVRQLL
The experiment in a line: PBM E-score (8-mer binding enrichment) (E-score (-0.5 to 0.5)); higher = stronger / more preferred TF binding. Conditions: protein concentration: 100 nM; construct: GST-full length. Put shortly: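 Full-length yeast transcription factors or their DNA-binding domains, GST-tagged and expressed with PURExpress, were applied at about 100-200 nM to universal all-10-mer Agilent arrays. These arrays had been made double-stranded by primer extension on fresh or once-stripped slides. Detection used fluorescent anti-GST, normalisation used masliner, and E-scores for ungapped eight-base words pooled with reverse complements came from the Universal PBM Analysis Suite.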
For AGCTATTC, the “PBM E-score” value was -0.215. Then ACTTAGTA, with 0.213. Turning to ATCGTGCC, the “PBM E-score” value is 0.102. On to AGTCGACG, for which the “PBM E-score” value was 0.296. On to GTAAGCGA, for which the “PBM E-score” value was 0.281. In the case of CAGCGCGG it was 0.112; in that of CGCTAGAG, -0.115.

For the sequence CGTAACAA, the “PBM E-score” value is 0.0611. Consider CATTACTC, for which the “PBM E-score” value was 0.0943. Then GTGACTTA, with 0.1. In the case of GCCCTCCC, the “PBM E-score” value was found to be -0.19. For CAGTAAGA, the “PBM E-score” value came out at 0.194.

With GATTGAGC, the “PBM E-score” value was 0.0444. As for AATTACGA, the “PBM E-score” value is 0.148. In the case of ACCCAAGT it was -0.0625; in that of CCTCGAAC, -0.0906. In the case of AACTAATT, the “PBM E-score” value worked out at 0.217. In the case of CAAACAAG it was 0.0295; in that of CCTACCGC, -0.0896; in that of AATTGATA, 0.206. AATTGGTC: the “PBM E-score” value was 0.0715.

Take ATGATATA: the “PBM E-score” value was determined as -0.027. Turning to ATGCATTA, the “PBM E-score” value came out at 0.265.

Take ATTAATTA: the “PBM E-score” value came to 0.263. As for GCGCTTAC, the “PBM E-score” value is 0.299. As for GGCGACCC, the “PBM E-score” value came to -0.332.

ACGAAAAT: the “PBM E-score” value was 0.189. Take AAACTCAA: the “PBM E-score” value amounted to 0.163. As for TAGTATCA, the “PBM E-score” value was determined as 0.265. Consider ATAAACCC, for which the “PBM E-score” value came out at 0.0626. As for CGCAGACA, the “PBM E-score” value is 0.122.

On to CCTGATGA, for which the “PBM E-score” value was 0.0887.

Take CGATTGCC: the “PBM E-score” value amounted to 0.0433.

Regarding CTTTATTA, the “PBM E-score” value was determined as 0.18.

As to ATAGCTAA, the “PBM E-score” value is 0.0748. As for CTCGCGAG, the “PBM E-score” value amounted to 0.279. As to ACCCGCGT, the “PBM E-score” value worked out at -0.00317.

As for AAACGAAA, the “PBM E-score” value was determined as 0.287. As to AATTCGCC, the “PBM E-score” value is 0.154. In the case of AATAAGCA it was 0.343; in that of CGAGGTGC, 0.142. With ACGCGCAA, the “PBM E-score” value is 0.206. Regarding GATATTAC, the “PBM E-score” value is 0.293. As to AAGTGGAA, the “PBM E-score” value came out at -0.0197.

With ACGCACCC, the “PBM E-score” value was -0.147.

Consider ATAAACAA, for which the “PBM E-score” value was 0.261. In the case of CTATCATA it was 0.148; in that of CACACTCA, 0.194. Regarding ATGTAATA, the “PBM E-score” value amounted to 0.334. As to GCAGTTAC, the “PBM E-score” value is 0.128. Regarding AGCTGAAT, the “PBM E-score” value was -0.00032. In the case of ACTGATTG it was 0.0651; in that of ATCCGTTC, 0.229. On to AAGAAGTA, for which the “PBM E-score” value is 0.12.

As for GAATGATA, the “PBM E-score” value was 0.223. AGACGCCT: the “PBM E-score” value is -0.1. In the case of ATAATTAC, the “PBM E-score” value stood at 0.295. With ACTCTCGA, the “PBM E-score” value was 0.141. Consider ATACGTAT, for which the “PBM E-score” value was found to be 0.298.

Consider AAATACCC, for which the “PBM E-score” value is 0.136.

As for CACCGAAA, the “PBM E-score” value was 0.12.

Take CCAAAGGG: the “PBM E-score” value was determined as -0.0732. In the case of ATCCGTTA, the “PBM E-score” value was determined as 0.303.

Take AAATGATC: the “PBM E-score” value is -0.133.

Consider AATTACTG, for which the “PBM E-score” value was 0.14.

For the sequence CACGACTA, the “PBM E-score” value is -0.148. Then ACTAATCG, with 0.356; and TAGCGCAA, with 0.207. Regarding CATATTAC, the “PBM E-score” value amounted to 0.225. Consider CATATAAA, for which the “PBM E-score” value was 0.0106. With GCTAATGA, the “PBM E-score” value was determined as -0.0534.

Take TACTGCGA: the “PBM E-score” value is 0.0327. With CTAATCAC, the “PBM E-score” value was 0.326. Turning to AACTTGGG, the “PBM E-score” value is -0.0849. In the case of ACTATATC it was 0.109. As for GCACCAAA, the “PBM E-score” value came out at -0.0001. In the case of ATTGAATA it was 0.281; in that of GACAAAGA, 0.276; in that of CTCCATAC, -0.104. AGGATTAT: the “PBM E-score” value amounted to -0.0734.

Consider ATCTAGGC, for which the “PBM E-score” value was -0.102.

Turning to AGACCTAT, the “PBM E-score” value was 0.111.

Regarding ATAAATTC, the “PBM E-score” value is 0.091.

With AGAGACCT, the “PBM E-score” value was -0.104. For AAGGTTGC, the “PBM E-score” value was -0.00934. As for AAGCGCTG, the “PBM E-score” value came to 0.212. For AGATCCTG, the “PBM E-score” value was -0.0555. Turning to ACCGCCTG, the “PBM E-score” value was -0.142. Consider TCATTAAA, for which the “PBM E-score” value worked out at 0.265. Turning to CCAGTCGG, the “PBM E-score” value amounted to -0.238. In the case of AACCAATC, the “PBM E-score” value stood at 0.0878. Take ATTAATAC: the “PBM E-score” value is 0.199. Turning to ATATCAAC, the “PBM E-score” value is 0.253. In the case of GGTGCATA it was 0.00671; in that of CTGTGACA, 0.209.

On to ATATCAAA, for which the “PBM E-score” value was 0.0329. On to TGACAAAA, for which the “PBM E-score” value came out at 0.251. Regarding TATTAAGA, the “PBM E-score” value was 0.0149. With CTCGCTCA, the “PBM E-score” value was 0.138. In the case of GCGGCCGC, the “PBM E-score” value turned out to be 0.175. For the sequence CGGGCAGA, the “PBM E-score” value was 0.0491. AGCTCCAC: the “PBM E-score” value is -0.0867. In the case of GATAGACA it was -0.0074; in that of AGGCATTA, -0.16.

In the case of GTCTACGA, the “PBM E-score” value was -0.0725. In the case of AAAATTGT, the “PBM E-score” value is 0.167. Regarding CGAATACC, the “PBM E-score” value was -0.104.

Take GCCGGGAC: the “PBM E-score” value worked out at -0.0972.

For TACGGATA, the “PBM E-score” value is 0.116.

On to TCAACGAA, for which the “PBM E-score” value is 0.0907. Consider ACAAATAA, for which the “PBM E-score” value worked out at 0.206.
